Compounds with a hit are over-represented: about 9% of the library has one in this group of screens.
ALDH1A1 inh: ALDH1A1 (human) enzyme inhibition. P00352. Purified ALDH1A1, NADH fluorescence, propionaldehyde substrate. Potency, µM (highest dose often 75.3 µM), usual class: inhibitors. 220,000 tested, 7.3% active; active = well fitted inhibition curve with a large enough effect, not every such curve was filed as active; inconclusive = small, poorly fitted or top-dose-only effect, or another doubt; inactive = no such curve, though single readings can be large or run the other way
Target sequence (P00352 whole entry, looked up): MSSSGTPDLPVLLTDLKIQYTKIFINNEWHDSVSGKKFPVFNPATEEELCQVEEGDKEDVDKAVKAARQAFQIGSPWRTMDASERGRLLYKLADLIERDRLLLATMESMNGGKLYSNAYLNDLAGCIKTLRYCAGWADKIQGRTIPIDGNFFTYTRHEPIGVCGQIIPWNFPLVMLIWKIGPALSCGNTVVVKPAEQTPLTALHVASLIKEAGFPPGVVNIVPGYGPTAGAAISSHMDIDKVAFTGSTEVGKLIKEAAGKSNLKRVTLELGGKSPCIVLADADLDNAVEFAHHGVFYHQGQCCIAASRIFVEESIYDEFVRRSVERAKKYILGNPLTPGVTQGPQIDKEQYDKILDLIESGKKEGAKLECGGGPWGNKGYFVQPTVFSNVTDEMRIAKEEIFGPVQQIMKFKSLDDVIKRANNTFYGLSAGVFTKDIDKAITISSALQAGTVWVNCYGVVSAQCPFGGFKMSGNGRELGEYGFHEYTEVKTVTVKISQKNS
LMNA splice mod: changes lamin A minigene splicing in HeLa cells. HeLa LMNA splicing GFP/RFP minigene ratio, 48 h. Potency, µM (doses to about 46.1 µM), hits mostly inhibitors. 200,000 tested, 0.01% active; active = well fitted inhibition curve with a large enough effect in the signal ratio, with a control signal flat, not every such curve was filed as active; inconclusive = small, poorly fitted or top-dose-only effect, or effect the other way, or a change in a side signal; the % refers to the signal ratio
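Read-out is the ratio of GFP to DsRed2 object intensity, acquired by 488 nm laser-scanning cytometry on HeLa lamin A-EGFP minigene reporter cells. Compound incubation 48 hrs at 37 °C in Opti-MEM with 2% FBS; DMSO 0.5% final.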
IMPase Li inh: cell-permeable IMPase inhibitors with lithium potentiation; CHO-M1 cells, IP1 TR-FRET (IP-One), carbachol + lithium; Potency, µM (doses to about 59.4 µM), actives largely listed as inhibitors; 210,000 tested, 0.35% active; AID 1457;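 also: IP1 builds up when IMPase is blocked and the TR-FRET signal falls; nearly all actives have a fitted effect of over 50% in size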
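CHO cells stably expressing M1 receptor (2000/well, cultured 16–30 h) treated 30 min at 37C with compound plus low lithium. Cytosolic IP1 by TR-FRET (665/620 ratio and 620 channel) after 10 min lysis; AC50 by Hill fit.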
HPGD block: blocks human HPGD enzyme activity | 150,000 tested, 4.3% active | purified HPGD, NADH fluorescence kinetic, PGE2 substrate | Potency, µM, hits mostly inhibitors | P15428 | AID 894; active = well fitted inhibition curve with a large enough effect, not every such curve was filed as active; inconclusive = small, poorly fitted or top-dose-only effect, or another doubt; inactive = no such curve, though single readings can be large or run the other way
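NADH formation kinetics: reaction with 30 uM PGE2 and 1 mM NAD+ (final), 20 nM enzyme, Tris-HCl pH 8 with Tween 20, after 15 min compound preincubation at room temperature. Fluorescence change, last versus first of five reads.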
KinaseGlo FLuc: Kinase-Glo luciferase inhibition (counter-screen); 200,000 tested, 0.28% active; Potency, µM (series often up to 38.3 µM), usual class: inhibitors; AID 1379; Kinase-Glo luciferase, ATP luminescence, 8 min; also: nearly all actives have a fitted effect of over 60% in size
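Compound is pinned into ATP-containing buffer (10 uM ATP, imidazole pH 7.2, 7 mM MgCl2). Kinase-Glo luciferase reagent is then added. Light output is recorded following an 8-min room-temperature incubation.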
Of the large screens only hits and unclear results are named; the others gave an inactive call. Unless noted, calls follow the shape of the dose curve; as a rule, active = well fitted curve in the direction sought with a large enough effect; inconclusive = small, poorly fitted or top-dose-only effect, or another doubt; inactive = no such curve, though single readings can be large; an effect the other way counts as inactive or inconclusive.

CC[n+]1c(/C=C2/C=C(C)CC(C)(C)C2)sc2ccc(OC)cc21	ALDH1A1 inh 8.9µM, LMNA splice mod inconclusive
O=C(c1ccccc1)N1CCc2ccccc21	ALDH1A1 inh inconclusive, HPGD block 28µM
Cc1cccc(N2CCN(C(=O)c3cn4ccccc4n3)CC2C)c1 (stereo not drawn)	none (no result: LMNA splice mod, HPGD block)
O=C(c1ccccc1)c1ccc(OCCCN2CCCC2)cc1	none
O=C(NCCc1ccccc1)c1cc(=O)c2ccccc2o1	none (no result: HPGD block)
Cn1cc(C(=O)N/N=C/C2=C(N3CCOCC3)C(=C\c3ccccc3)/CC2)ccc1=O	none
CN(C)C1CCN(C(=O)c2ccc(-n3c(=O)c(=O)[nH]c4ccccc43)cc2)C1 (stereo not drawn)	none (no result: LMNA splice mod, IMPase Li inh)
Cc1ccc(CNC(=O)CCc2c(C)nn(-c3ccc(N4CCOCC4)nn3)c2C)cc1	none (no result: ALDH1A1 inh, IMPase Li inh, HPGD block, KinaseGlo FLuc)
[O-][n+]1onc2c1CCC(=N/O)/C2=N\Nc1ccccc1	ALDH1A1 inh 3.5µM (no result: LMNA splice mod, IMPase Li inh, HPGD block, KinaseGlo FLuc)
CCN(C(=O)Nc1cn(CC(C)C)c(=O)c2ccccc12)c1cc(C)ccc1C	none (no result: ALDH1A1 inh, IMPase Li inh, HPGD block, KinaseGlo FLuc)
CC1CN(c2ccc(NS(=O)(=O)c3ccccc3)cc2C(=O)O)CC(C)O1 (stereo not drawn)	LMNA splice mod inconclusive (no result: IMPase Li inh, HPGD block, KinaseGlo FLuc)
O=C(O)C(Cc1c[nH]c2ccccc12)N1Cc2ccccc2C1=O (stereo not drawn)	none (no result: LMNA splice mod, HPGD block)
O=C(C(Cl)Cl)N1c2ccccc2OCC1c1ccccc1 (stereo not drawn)	ALDH1A1 inh 1.3µM
COc1ccc2c(c1)-c1nc(/N=C/c3c(O)ccc4ccccc34)sc1CC2	ALDH1A1 inh 18µM, HPGD block inconclusive
CCOC(=O)c1nnn(-c2nonc2N)c1CNC(C)C	none
CCOC(=O)c1c(NC(=O)Cn2cnc([N+](=O)[O-])n2)sc2c1CCC(C)C2 (stereo not drawn)	none
O=C1CN(CC(=O)N2CCCCC2)c2ccccc2O1	LMNA splice mod inconclusive
O=C(COc1ccccc1-c1ccccc1)NNC(=O)NC1CCCCC1	none (no result: HPGD block)
CC(C)N1C(=O)CCC1C(=O)NCc1ccco1 (stereo not drawn)	none (no result: HPGD block)
COc1ccccc1C(=O)N1CCCC(c2nc(-c3cc(OC)c(OC)c(OC)c3)no2)C1 (stereo not drawn)	none
COc1ccccc1CNC(=O)COC(=O)CCC(=O)c1cccs1	none (no result: LMNA splice mod, HPGD block)
COc1ccc(CCn2c(SCC(=O)Nc3cc(C)on3)nc3ccsc3c2=O)cc1OC	IMPase Li inh 11µM
COc1ccc(CNS(=O)(=O)c2cc3c(cc2C)n(C)c(=O)c(=O)n3C)cc1	none (no result: ALDH1A1 inh, IMPase Li inh, HPGD block, KinaseGlo FLuc)
Cc1c(C(c2ccc(O)cc2)c2c(C)n(C)n(-c3ccccc3)c2=O)c(=O)n(-c2ccccc2)n1C	none (no result: HPGD block)
COc1ccc(C(=O)N2CCCC2)cc1	HPGD block 6.3µM
Cc1cc(C)c2c(N)c(S(=O)(=O)Cc3ccccc3)sc2n1	HPGD block 22µM
COc1cc(/C=N/OCC(=O)NC2CCCCC2)ccc1OCc1ccccc1	ALDH1A1 inh 22µM, LMNA splice mod inconclusive
Nc1cc(Cl)ccc1N1CCCCCC1	ALDH1A1 inh 18µM, LMNA splice mod inconclusive (no result: HPGD block)
Cc1ccc(N=C2C(=S)N(c3ccc(C)cc3)C(=N)N2/N=C/c2ccc(Cl)cc2)cc1	ALDH1A1 inh inconclusive, HPGD block 35.5µM
Cc1ccc(NNC(=O)c2c(C)noc2C)cc1Cl	ALDH1A1 inh 28µM, LMNA splice mod inconclusive (no result: IMPase Li inh, HPGD block, KinaseGlo FLuc)
N[C@@H](Cn1c2c(c(=O)[nH]c1=O)CCC2)C(=O)O	none (no result: LMNA splice mod)
CCN(CC)S(=O)(=O)c1ccc2oc(C(=O)N3CCCCCC3)c(C)c2c1	ALDH1A1 inh 13µM, LMNA splice mod inconclusive, HPGD block 7.1µM
NC(=O)Cn1c2[n+](c3ccccc31)CC(O)CS2 (stereo not drawn)	ALDH1A1 inh 11µM
O=C1NC(c2cccc(Br)c2)=N/C1=C\c1ccco1	ALDH1A1 inh 11µM, HPGD block inconclusive
Cc1ccc2ncc3c(-c4ccccc4)nn(CC(=O)NC4CCCCC4)c3c2c1	none (no result: ALDH1A1 inh, IMPase Li inh, HPGD block, KinaseGlo FLuc)
